In the supplement of paper PMC10849652:
The full data set covers some 7,900 targets. This sample favours those with a hit. About 0.6% of all pairs of compound and target were hits. Unmarked numbers belong to inactive results.

Legend:
Test in all cases: log2 fold change, soluble protein after heating vs DMSO (PISA); higher = thermal stabilisation; K562 cells, 10 uM, 30 min; active = over 0.2 and 3.5 SD of the protein, either way, in both replicates (recomputed)
saracatinib = compound: CN1CCN(CCOc2cc(OC3CCOCC3)c3c(Nc4c(Cl)ccc5c4OCO5)ncnc3c2)CC1 [saracatinib]
Procedure, shortened: (§1)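 Aliquots of K562 cells (2×10^6 cells/mL) treated with 10 μM compound for 30 min were heated for 3 min over 48°C-58°C. After pooling and extraction in PBS with 0.5% NP-40 at 4°C, soluble protein from a 21,000xg, 90 min spin was quantified by TMTpro 16plex LC-MS/MS with channel sums equalised. Thermal stability is expressed against control samples, from duplicates, as a log2 fold change.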

sotrastaurin = compound: CN1CCN(c2nc(C3=C(c4c[nH]c5ccccc45)C(=O)NC3=O)c3ccccc3n2)CC1 [sotrastaurin]
Procedure, shortened: as §1

alvocidib = compound: CN1CC[C@H](c2c(O)cc(O)c3c(=O)cc(-c4ccccc4Cl)oc23)[C@H](O)C1 [alvocidib]
Procedure, shortened: as §1

Tubastatin A = compound: CN1CCc2c(c3ccccc3n2Cc2ccc(C(=O)NO)cc2)C1 [Tubastatin A]
Procedure, shortened: as §1

[1] = compound: CNC(=O)C1=CC=CC=C1NC2=NC(=NC=C2Cl)NC3=C(C=C(C=C3)N4CCOCC4)OC
Procedure, shortened: as §1

defactinib = compound: CNC(=O)c1ccc(Nc2ncc(C(F)(F)F)c(NCc3nccnc3N(C)S(C)(=O)=O)n2)cc1 [defactinib]
Procedure, shortened: as §1

rucaparib = compound: CNCc1ccc(-c2[nH]c3cc(F)cc4c3c2CCNC4=O)cc1 [rucaparib]
Procedure, shortened: as §1

[2] = compound: CNc1nc(-c2ccc3c(N)n[nH]c3c2)cc(N2C[C@@H](C(=O)NC3CCCCC3)CC[C@H]2C)n1
Procedure, shortened: as §1

encorafenib = compound: COC(=O)N[C@@H](C)CNc1nccc(-c2cn(C(C)C)nc2-c2cc(Cl)cc(NS(C)(=O)=O)c2F)n1 [encorafenib]
Procedure, shortened: as §1

[3] = compound: COC(=O)[C@H](CCSC)NC(=O)C1=C(C=C(C=C1)NC[C@H](CS)N)C2=CC=CC=C2
Procedure, shortened: as §1

[4] = compound: COC1=CC=C(C=C1)CN2C=CC3=C2C=C(C=C3)C(=O)NO
Procedure, shortened: as §1

filanesib = compound: CON(C)C(=O)N1N=C(c2cc(F)ccc2F)S[C@@]1(CCCN)c1ccccc1 [filanesib]
Procedure, shortened: as §1

zotarolimus = compound: CO[C@H]1C[C@@H]2CC[C@@H](C)[C@@](O)(O2)C(=O)C(=O)N2CCCC[C@H]2C(=O)O[C@H]([C@H](C)C[C@@H]2CC[C@H](n3cnnn3)[C@H](OC)C2)CC(=O)[C@H](C)/C=C(\C)[C@@H](O)[C@@H](OC)C(=O)[C@H](C)C[C@H](C)/C=C/C=C/C=C/1C [zotarolimus]
Procedure, shortened: as §1

idasanutlin = compound: COc1cc(C(=O)O)ccc1NC(=O)[C@@H]1N[C@@H](CC(C)(C)C)[C@](C#N)(c2ccc(Cl)cc2F)[C@H]1c1cccc(Cl)c1F [idasanutlin]
Procedure, shortened: as §1

alisertib = compound: COc1cc(Nc2ncc3c(n2)-c2ccc(Cl)cc2C(c2c(F)cccc2OC)=NC3)ccc1C(=O)O [alisertib]
Procedure, shortened: as §1

[5] = compound: COc1cc2nc(-c3cc(F)ccc3O)nc(N[C@@H]3CNC[C@H]3C(C)(C)O)c2cc1OC
Procedure, shortened: as §1

gefitinib = compound: COc1cc2ncnc(Nc3ccc(F)c(Cl)c3)c2cc1OCCCN1CCOCC1 [gefitinib]
Procedure, shortened: as §1

[6] = compound: COc1cccc2cc(-c3nc([C@H]4CC[C@H](C(=O)O)CC4)n4ncnc(N)c34)[nH]c12
Procedure, shortened: as §1

lapatinib = compound: CS(=O)(=O)CCNCc1ccc(-c2ccc3ncnc(Nc4ccc(OCc5cccc(F)c5)c(Cl)c4)c3c2)o1 [lapatinib]
Procedure, shortened: as §1

pictilisib = compound: CS(=O)(=O)N1CCN(Cc2cc3nc(-c4cccc5[nH]ncc45)nc(N4CCOCC4)c3s2)CC1 [pictilisib]
Procedure, shortened: as §1

UniProt Q53GQ0, sequence (Q53GQ0 whole entry, looked up): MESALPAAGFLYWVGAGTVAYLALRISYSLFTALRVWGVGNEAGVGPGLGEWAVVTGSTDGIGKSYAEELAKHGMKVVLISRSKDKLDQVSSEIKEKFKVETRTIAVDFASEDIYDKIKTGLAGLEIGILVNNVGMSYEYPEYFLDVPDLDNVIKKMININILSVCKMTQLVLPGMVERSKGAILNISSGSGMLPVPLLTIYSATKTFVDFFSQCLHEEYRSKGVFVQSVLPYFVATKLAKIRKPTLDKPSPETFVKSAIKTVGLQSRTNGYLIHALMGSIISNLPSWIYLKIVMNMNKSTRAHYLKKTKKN
UniProt P49356, sequence (P49356 whole entry, looked up): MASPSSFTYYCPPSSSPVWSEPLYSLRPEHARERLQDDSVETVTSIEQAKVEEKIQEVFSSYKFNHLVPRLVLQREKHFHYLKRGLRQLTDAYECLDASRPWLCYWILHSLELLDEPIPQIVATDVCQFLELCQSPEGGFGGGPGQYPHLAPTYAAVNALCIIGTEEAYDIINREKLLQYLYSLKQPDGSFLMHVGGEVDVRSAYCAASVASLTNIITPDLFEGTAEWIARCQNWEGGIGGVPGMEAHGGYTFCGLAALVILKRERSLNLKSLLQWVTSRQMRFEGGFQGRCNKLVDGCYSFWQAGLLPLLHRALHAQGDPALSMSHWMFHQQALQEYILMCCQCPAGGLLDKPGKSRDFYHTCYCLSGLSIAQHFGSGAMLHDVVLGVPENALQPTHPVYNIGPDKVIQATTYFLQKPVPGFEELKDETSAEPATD
UniProt Q03013, sequence (Q03013 whole entry, looked up): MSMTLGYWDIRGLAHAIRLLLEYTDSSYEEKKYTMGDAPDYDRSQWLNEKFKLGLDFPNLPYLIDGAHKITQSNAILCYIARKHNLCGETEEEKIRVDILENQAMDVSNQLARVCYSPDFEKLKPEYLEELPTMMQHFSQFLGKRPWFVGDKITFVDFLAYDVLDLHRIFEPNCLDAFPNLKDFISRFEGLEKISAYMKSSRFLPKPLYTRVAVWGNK
UniProt P60520, sequence (P60520 whole entry, looked up): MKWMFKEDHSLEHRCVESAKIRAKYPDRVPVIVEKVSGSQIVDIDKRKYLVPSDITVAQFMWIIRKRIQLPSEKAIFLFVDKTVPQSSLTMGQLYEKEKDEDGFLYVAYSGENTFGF
UniProt Q96LB3, sequence (Q96LB3 whole entry, looked up): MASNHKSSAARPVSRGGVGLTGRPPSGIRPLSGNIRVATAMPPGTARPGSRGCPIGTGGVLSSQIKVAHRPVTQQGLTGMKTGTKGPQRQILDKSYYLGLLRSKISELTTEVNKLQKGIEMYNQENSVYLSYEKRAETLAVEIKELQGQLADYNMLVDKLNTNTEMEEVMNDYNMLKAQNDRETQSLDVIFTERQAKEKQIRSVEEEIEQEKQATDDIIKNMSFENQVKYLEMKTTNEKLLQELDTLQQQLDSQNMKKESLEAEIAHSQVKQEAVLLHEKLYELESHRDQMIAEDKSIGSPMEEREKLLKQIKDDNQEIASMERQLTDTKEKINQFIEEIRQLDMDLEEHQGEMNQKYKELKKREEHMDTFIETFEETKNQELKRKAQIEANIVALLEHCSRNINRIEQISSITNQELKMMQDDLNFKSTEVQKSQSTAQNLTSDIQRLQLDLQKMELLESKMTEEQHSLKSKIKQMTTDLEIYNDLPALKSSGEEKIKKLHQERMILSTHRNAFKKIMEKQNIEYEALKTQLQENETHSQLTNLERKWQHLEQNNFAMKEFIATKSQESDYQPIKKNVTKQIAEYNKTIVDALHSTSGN
UniProt P63218, sequence (P63218 whole entry, looked up): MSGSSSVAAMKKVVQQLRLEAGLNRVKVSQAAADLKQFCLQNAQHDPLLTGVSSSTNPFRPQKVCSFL
UniProt O14976, sequence (O14976 whole entry, looked up): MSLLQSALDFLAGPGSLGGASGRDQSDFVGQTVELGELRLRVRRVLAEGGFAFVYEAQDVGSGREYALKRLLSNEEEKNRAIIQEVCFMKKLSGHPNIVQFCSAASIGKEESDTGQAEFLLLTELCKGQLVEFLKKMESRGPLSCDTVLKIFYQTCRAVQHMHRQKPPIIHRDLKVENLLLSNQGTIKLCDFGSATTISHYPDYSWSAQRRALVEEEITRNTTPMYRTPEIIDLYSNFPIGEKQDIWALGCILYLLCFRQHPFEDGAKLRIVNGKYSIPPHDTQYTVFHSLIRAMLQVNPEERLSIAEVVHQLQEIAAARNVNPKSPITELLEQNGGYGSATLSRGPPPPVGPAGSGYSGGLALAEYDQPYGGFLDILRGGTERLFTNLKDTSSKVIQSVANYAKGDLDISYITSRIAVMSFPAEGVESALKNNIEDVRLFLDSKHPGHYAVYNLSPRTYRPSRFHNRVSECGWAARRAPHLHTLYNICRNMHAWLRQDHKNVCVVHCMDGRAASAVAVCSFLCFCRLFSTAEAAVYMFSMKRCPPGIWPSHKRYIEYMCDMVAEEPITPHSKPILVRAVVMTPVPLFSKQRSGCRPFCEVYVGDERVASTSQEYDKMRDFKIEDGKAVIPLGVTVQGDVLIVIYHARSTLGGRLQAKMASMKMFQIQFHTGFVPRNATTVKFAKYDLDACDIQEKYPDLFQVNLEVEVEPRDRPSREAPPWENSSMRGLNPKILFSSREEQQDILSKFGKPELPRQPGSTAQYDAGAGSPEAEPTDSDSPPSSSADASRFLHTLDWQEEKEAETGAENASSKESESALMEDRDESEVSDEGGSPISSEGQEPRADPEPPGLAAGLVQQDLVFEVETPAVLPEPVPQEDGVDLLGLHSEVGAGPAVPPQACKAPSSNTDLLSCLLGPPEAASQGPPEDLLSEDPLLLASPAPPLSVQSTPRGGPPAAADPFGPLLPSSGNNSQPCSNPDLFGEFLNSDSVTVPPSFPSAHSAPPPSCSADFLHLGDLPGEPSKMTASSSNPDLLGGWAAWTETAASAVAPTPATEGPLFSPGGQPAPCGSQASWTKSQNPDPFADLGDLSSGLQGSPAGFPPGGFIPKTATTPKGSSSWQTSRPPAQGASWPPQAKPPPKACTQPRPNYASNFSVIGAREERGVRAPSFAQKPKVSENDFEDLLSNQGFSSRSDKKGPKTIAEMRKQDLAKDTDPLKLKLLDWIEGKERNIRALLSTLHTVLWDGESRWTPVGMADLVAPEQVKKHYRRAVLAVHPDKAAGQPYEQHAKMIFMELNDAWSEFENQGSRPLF
UniProt Q9H0R8, sequence (Q9H0R8 whole entry, looked up): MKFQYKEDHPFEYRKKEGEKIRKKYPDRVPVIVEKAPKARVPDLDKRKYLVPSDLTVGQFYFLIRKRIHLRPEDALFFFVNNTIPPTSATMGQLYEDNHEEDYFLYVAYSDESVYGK
UniProt P52597, sequence (P52597 whole entry, looked up): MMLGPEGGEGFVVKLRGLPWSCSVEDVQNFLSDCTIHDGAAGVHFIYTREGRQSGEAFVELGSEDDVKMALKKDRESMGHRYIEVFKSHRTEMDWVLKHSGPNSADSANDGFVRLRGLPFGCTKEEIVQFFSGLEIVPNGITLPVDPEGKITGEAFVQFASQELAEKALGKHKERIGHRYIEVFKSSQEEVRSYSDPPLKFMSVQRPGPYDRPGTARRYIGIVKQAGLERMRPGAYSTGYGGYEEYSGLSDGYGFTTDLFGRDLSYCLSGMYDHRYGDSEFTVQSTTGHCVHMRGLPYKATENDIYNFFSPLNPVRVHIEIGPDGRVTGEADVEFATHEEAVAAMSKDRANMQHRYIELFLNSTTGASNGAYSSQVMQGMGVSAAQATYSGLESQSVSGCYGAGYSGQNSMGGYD
UniProt O00291, sequence (O00291 whole entry, looked up): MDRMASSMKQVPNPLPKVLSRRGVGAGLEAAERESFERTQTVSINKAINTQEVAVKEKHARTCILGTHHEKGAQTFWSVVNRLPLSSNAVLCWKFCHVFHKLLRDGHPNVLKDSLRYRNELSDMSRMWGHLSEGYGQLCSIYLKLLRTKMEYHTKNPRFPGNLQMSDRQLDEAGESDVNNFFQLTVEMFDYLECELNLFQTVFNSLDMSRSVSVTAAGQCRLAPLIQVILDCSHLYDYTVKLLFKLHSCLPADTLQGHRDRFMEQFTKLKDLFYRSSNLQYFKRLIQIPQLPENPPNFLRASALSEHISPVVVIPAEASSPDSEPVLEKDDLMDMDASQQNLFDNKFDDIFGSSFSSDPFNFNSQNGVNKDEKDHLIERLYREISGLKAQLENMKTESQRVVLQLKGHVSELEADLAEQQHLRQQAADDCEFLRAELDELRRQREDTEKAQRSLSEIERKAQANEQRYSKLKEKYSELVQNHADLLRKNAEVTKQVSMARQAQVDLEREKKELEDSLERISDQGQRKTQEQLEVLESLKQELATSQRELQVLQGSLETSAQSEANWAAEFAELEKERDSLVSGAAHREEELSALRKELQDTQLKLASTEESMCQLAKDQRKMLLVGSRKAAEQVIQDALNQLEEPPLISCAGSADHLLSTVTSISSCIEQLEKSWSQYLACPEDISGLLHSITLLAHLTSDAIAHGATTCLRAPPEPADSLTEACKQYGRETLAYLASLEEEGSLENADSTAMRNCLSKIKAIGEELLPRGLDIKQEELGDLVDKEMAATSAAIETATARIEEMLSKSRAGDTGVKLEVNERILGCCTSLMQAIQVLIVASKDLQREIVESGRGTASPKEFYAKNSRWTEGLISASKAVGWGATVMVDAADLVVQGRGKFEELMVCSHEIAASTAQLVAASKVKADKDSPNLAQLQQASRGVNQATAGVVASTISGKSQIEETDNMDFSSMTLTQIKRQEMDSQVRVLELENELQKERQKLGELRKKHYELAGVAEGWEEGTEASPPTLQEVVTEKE
UniProt Q9H0R4, sequence (Q9H0R4 whole entry, looked up): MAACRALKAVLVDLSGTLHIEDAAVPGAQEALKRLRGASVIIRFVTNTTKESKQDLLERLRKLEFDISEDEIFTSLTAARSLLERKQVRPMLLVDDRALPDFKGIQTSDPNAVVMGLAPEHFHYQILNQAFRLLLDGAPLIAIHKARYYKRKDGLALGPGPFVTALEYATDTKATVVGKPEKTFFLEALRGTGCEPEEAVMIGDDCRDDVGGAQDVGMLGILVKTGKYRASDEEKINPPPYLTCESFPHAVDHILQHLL

| Target | log2 fold change (saracatinib) | log2 fold change (sotrastaurin) | log2 fold change (alvocidib) | log2 fold change (Tubastatin A) | log2 fold change [1] | log2 fold change (defactinib) | log2 fold change (rucaparib) | log2 fold change [2] | log2 fold change (encorafenib) | log2 fold change [3] | log2 fold change [4] | log2 fold change (filanesib) | log2 fold change (zotarolimus) | log2 fold change (idasanutlin) | log2 fold change (alisertib) | log2 fold change [5] | log2 fold change (gefitinib) | log2 fold change [6] | log2 fold change (lapatinib) | log2 fold change (pictilisib) |
| --- | --- | --- | --- | --- | --- | --- | --- | --- | --- | --- | --- | --- | --- | --- | --- | --- | --- | --- | --- | --- |
| IFT74 (UniProt Q96LB3) | -0.079 | -0.001 | 0.048 | 0.259 | -0.223 | 0.028 | 0.06 | 0.003 | -0.055 | 0.075 | 0.083 | -0.014 | 0.019 | -0.058 | -0.102 | 0.339 | 0.035 | 0.024 | -0.025 | 0.052 |
| GABARAPL1 isoform 2 (UniProt Q9H0R8) | -0.057 | 0 | -0.019 | 0.08 | 0.023 | -0.011 | -0.079 | -0.006 | -0.004 | -0.058 | 0.053 | -0.054 | 0.024 | -0.112 | 0.024 | 0.007 | 0.021 | -0.01 | -0.026 | 0.115 |
| GNG5 (UniProt P63218) | 0.022 | 0.033 | 0.019 | 0.049 | 0.028 | -0.041 | -0.002 | -0.041 | -0.073 | -0.008 | 0.082 | 0.086 | -0.016 | 0.065 | -0.146 | -0.022 | 0.224 | 0.079 | -0.006 | -0.087 |
| HDHD2 (UniProt Q9H0R4) | -0.004 | -0.077 | -0.028 | -0.016 | -0.017 | 0 | -0.049 | -0.048 | 0.016 | -0.018 | 0.048 | -0.097 | -0.027 | 0.006 | -0.06 | -0.007 | 0.024 | 0.085 | -0.03 | -0.011 |
| FDXR isoform 7 (UniProt P22570) | -0.027 | 0.116 | -0.058 | -0.01 | -0.012 | -0.115 | -0.035 | 0.034 | -0.034 | -0.023 | -0.005 | -0.122 | 0.021 | -0.179 | -0.019 | 0.06 | 0.048 | 0.074 | -0.057 | 0.201 |
| GIGYF2 (UniProt Q6Y7W6) | -0.097 | -0.111 | -0.118 | 0.023 | 0.005 | -0.04 | 0.065 | 0.016 | -0.018 | -0.022 | 0.005 | 0.008 | 0.016 | 0 | -0.023 | 0.07 | -0.043 | -0.026 | -0.016 | -0.027 |
| FNTB (UniProt P49356) | 0.046 | 0.346 | -0.113 | 0.017 | -0.036 | 0.095 | 0.02 | -0.007 | -0.016 | 0.974 (active) | 0.088 | 0.26 | 0.159 | -0.024 | -0.074 | -0.057 | 0.02 | 0.024 | 0.18 | -0.165 |
| GAK (UniProt O14976) | 1.06 | -0.066 | 1.14 | 0.011 | 1.11 | 0.658 | 0.237 | 0.402 | -0.17 | -0.266 | -0.013 | 0.024 | 0.033 | -0.748 | -0.025 | 1.44 | 0.84 | -0.107 | 0.143 | 0.226 |
| GSR (UniProt P00390) | -0.021 | 0.048 | 0 | 0.008 | -0.006 | -0.016 | -0.025 | -0.021 | -0.02 | 0.002 | 0.023 | -0.065 | -0.039 | -0.049 | -0.032 | 0.015 | -0.016 | 0.043 | -0.057 | 0.036 |
| HIP1 (UniProt O00291) | 0.078 | -0.079 | -0.102 | 0.038 | 0.008 | -0.001 | 0.065 | -0.024 | -0.048 | -0.001 | 0.022 | -0.026 | 0.017 | -0.003 | -0.269 | 0.029 | 0.016 | 0.047 | 0.059 | 0 |
| HIST2H2BF isoform 2 (UniProt Q5QNW6) | -0.084 | 0.074 | 0.144 | 0.093 | -0.044 | 0.313 | 0.325 | 0.039 | 0.015 | 0.05 | 0.062 | 0.248 | -0.163 | 0.437 | 0.081 | -0.112 | 0.053 | -0.314 | 0.047 | -0.137 |
| HSD17B12 (UniProt Q53GQ0) | -0.037 | 0.151 | -0.082 | -0.007 | 0.005 | -0.024 | -0.043 | 0.038 | 0.027 | 0.013 | 0.069 | -0.013 | 0.03 | -0.169 | 0.003 | 0.135 | 0.103 | 0.045 | 0.369 (active) | 0.102 |
| FKBP4 (UniProt Q02790) | -0.048 | -0.022 | -0.092 | -0.009 | 0.032 | -0.055 | 0.016 | 0.05 | 0.026 | -0.036 | 0.015 | -0.066 | 0.077 | -0.048 | -0.018 | 0.031 | 0.008 | 0.009 | -0.062 | 0.027 |
| GSTM4 (UniProt Q03013) | -0.106 | -0.066 | -0.065 | -0.044 | 0.003 | -0.086 | -0.385 (active) | 0.06 | -0.238 | 0.093 | 0.027 | 0.103 | 0.084 | 0.031 | 0.061 | 0.084 | -0.056 | 0.068 | 0.031 | 0.022 |
| HNRNPF (UniProt P52597) | -0.042 | -0.121 | -0.088 | 0.086 | 0.004 | -0.253 | 0.098 | 0.004 | 0.119 | -0.06 | 0.059 | -0.03 | 0.046 | 0.073 | 0.03 | -0.036 | -0.034 | -0.026 | 0.008 | -0.088 |
| GABARAPL2 (UniProt P60520) | 0.021 | 0.047 | -0.008 | 0.045 | 0.011 | -0.019 | -0.111 | -0.013 | -0.02 | -0.009 | 0.185 | -0.01 | -0.036 | -0.072 | 0.016 | 0.033 | -0.014 | 0 | -0.006 | -0.059 |
